From PubChem
Lassa entry inh = inhibitors of Lassa virus binding or cell entry; Potency, µM (series often up to 37.9 µM), for the others: at the top dose activity change, negative = inhibition, actives largely listed as inhibitors; hit rate 1.2% among 300,000; AID 540256; Lassa virus pseudotype entry inhibition, cell reporter; calls by dose curve; tested in HEK293 cells; also: potency is read from the fitted curve at half-maximal effect; % is scaled to controls: 0 for no effect and ±100 for the full control effect; nearly all actives have a fitted effect of over 50% in size
Vaccinia Venus = vaccinia inhibition (Venus reporter); Vaccinia virus Venus reporter expression, fluorescence; Potency, µM (series often up to 36.5 µM), for the others: top-dose activity change, negative = inhibition, actives largely listed as inhibitors; hit rate 0.46% among 330,000; AID 720580; calls by dose curve; tested in A549 cells; also: potency is read from the fitted curve at half-maximal effect; % is scaled to controls: 0 for no effect and ±100 for the full control effect; nearly all actives have a fitted effect of over 30% in size
Vaccinia mCherry = vaccinia inhibition (mCherry reporter). Vaccinia virus mCherry reporter infection, fluorescence. Potency, µM (series often up to 36.5 µM), without a hit: at the highest dose activity change, negative = inhibition, most hits filed as inhibitors. hit rate 0.63% among 310,000. AID 720579; calls by dose curve; tested in A549 cells; also: potency is read from the fitted curve at half-maximal effect; % is scaled to controls: 0 for no effect and ±100 for the full control effect; nearly all actives have a fitted effect of over 35% in size
CHX counter = counter-screen hit for Shiga toxin inhibitors, cycloheximide. cell reporter, cycloheximide protein synthesis inhibition counterscreen. max response, %. hit rate 12% among 300,000. AID 2314; in the data active = max response mostly above about 13%, no sharp cut-off; inactive = mostly below about 14%; also: read at 38.3 µM for the half of the compounds with a filed dose; 0% is about no effect
Shiga inhibitor = blocks Shiga toxin action in Vero cells. Vero cells, Shiga toxin protein synthesis inhibition reporter. inhibition, % at 38.7 µM. hit rate 9.2% among 290,000. AID 2315; in the data active = inhibition mostly above about 28%, no sharp cut-off; inactive = mostly below about 43%; also: 0% is about no effect
MARV entry inh = inhibitors of Marburg virus binding or cell entry; Potency, µM (titrated, usually from 37.8 µM), without a hit: at the highest dose activity change, negative = inhibition, most hits filed as inhibitors; Marburg virus pseudotyped entry inhibition, cell reporter; hit rate 1.8% among 300,000; calls by dose curve; tested in HEK293 cells; also: potency is read from the fitted curve at half-maximal effect; % is scaled to controls: 0 for no effect and ±100 for the full control effect
Numbers without * were called inactive; i = inactive; ? = inconclusive; · = not tested or not shown; ! = not active in a repeat; [ ] = dose if it differs, or a comment. This excerpt belongs to a sample that is enriched for hits.

SMILES | Lassa entry inh | Vaccinia Venus | Vaccinia mCherry | CHX counter | Shiga inhibitor | MARV entry inh
COc1ccc(CC(=O)O/N=C(\N)c2ccncc2)cc1OC | · | -16% | -1% | · | · | ·
Cc1ccc(C(=O)N/N=C(/CC(=O)c2cccs2)C(F)(F)F)cc1 | ? | -24% | -27% | 23* | -3 | ?
Cn1c2ccccc2c2nnc(SCc3nnc(-c4ccccc4)o3)nc21 | · | · | · | -3 | -14 | ·
Cc1cc(C)n2nc(C(=O)OCC(=O)Nc3ccc4c(c3)OCO4)nc2n1 | ? | -13% | -22% | 3 | -8 | -2%
O=[N+]([O-])c1ccc2cc[nH]c2c1 | 2% | -13% | -16% | · | · | 0%
CCCCNc1ncnc2c1cnn2-c1ccc(C)cc1C | · | -12% | -13% | 15* | 14 | ·
CCN1C(=O)C(CC(=O)Nc2ccc(F)cc2)N(Cc2cccs2)C1=S (stereo unspecified) | 5% | -6% | -10% | -6 | 3 | -6%[46.1 µM]
COc1ccc(OCC(=O)Nc2cc(-c3nn(C)c(=O)c4ccccc34)ccc2OC)cc1 | ? | · | · | 9 | -6 | 4.1µM*
O=C(Nn1c(Cc2ccccc2)nc2ccccc2c1=O)c1c(O)c2cccc3c2n(c1=O)CCC3 | · | · | · | -3 | -7 | ·
O=C(Nc1cccc(S(=O)(=O)N2CCCCC2)c1)c1ccc2ncsc2c1 | · | · | · | 86* | 89* | ·
Cc1c(C(=O)N2CCC(C)CC2)c(S(=O)(=O)Nc2cccc(C#N)c2)c(C)n1C | 21%[46.1 µM] | -5% | -11% | · | · | ·
CS(=O)(=O)Nc1ccc([N+](=O)[O-])cc1Oc1ccccc1 | 0.016µM*! | -10% | -7% | -3 | -6 | ?
O=C(COc1cccnc1[N+](=O)[O-])NCCc1ccc(F)cc1 | ? | -5% | -9% | 2 | -11 | 1%[46.1 µM]
Cc1ccc(-c2cc(Cc3ccc(N(C)C)cc3)c(=O)[nH]n2)cc1 | · | · | · | -2 | 16 | ·
Fc1cccc(Nc2c3c(nc4ccccc24)CCC3)c1 | ? | -6% | ? | -3 | -10 | -2%[46.1 µM]
Cc1ccc(-c2csc(CC(N)=O)n2)cc1 | 23%[46.1 µM] | 0% | i | 31* | 66* | ?
Cc1cccc(-c2nc3scc(CCNC(=O)c4ccc(Br)o4)n3n2)c1 | -5%[46.1 µM] | -3% | -6% | · | · | ·
Cc1ccccc1-c1cc2nc(C)c(Cl)c(=O)n2[nH]1 | ? | 6% | 4% | · | · | 13µM*
c1coc(CNc2ncnc3[nH]ncc23)c1 | -27%[46.1 µM] | ? | 6.3µM*! | -4 | -4 | ?
Cc1cc(C(=O)Nc2ccc(Cl)cc2)c(C)n1Cc1cccs1 | ? | -22%[7.34 µM] | -17%[7.34 µM] | 67* | 95* | ?
c1csc(-c2noc(COc3ccc4c(c3)CCCC4)n2)c1 | ? | -4% | -14% | 41* | 89* | ?
CCC(=O)Nc1ccc(C(=O)Nc2cccnc2)cc1 | ? | -19% | -17% | 15* | 37* | 2%
CCOc1ccc(-c2nc(CSCC(=O)N3CCN(c4cccc(OC)c4)CC3)c(C)o2)cc1 | · | ? | ? | 16* | 75* | 2%
COc1ccc(CNC(=O)C2=C(C)C(=O)OC23CCN(C(C)=O)CC3)cc1 | 0%[46.1 µM] | -1% | -9% | · | · | ·
O=C(Cc1ccccc1)NNC(=O)Nc1cccc(Cl)c1 | -18% | -7% | -19% | -3 | -33 | -10%
SMILES | Lassa entry inh | Vaccinia Venus | Vaccinia mCherry | CHX counter | Shiga inhibitor | MARV entry inh
CCCCc1nc2cc(C(=O)N3CCN(c4cnccn4)CC3)ccc2o1 | ? | -12% | -14% | 11 | 11 | ?
COc1ccc2c(c1)c(C(=O)CN1CCN(C)CC1)c(C)n2Cc1ccccc1 | -6% | ? | · | 0 | -10 | 20µM*
CCOc1ccc2nc(NC(=O)C3=NN(c4ccccc4)C(=O)CC3)sc2c1 | · | -14% | -5% | 30* | 55 | ·
Cc1nn(-c2cccc(Cl)c2)c2nc(C(F)(F)F)[nH]c(=O)c12 | 16% | -3% | -9% | -2 | 10 | 10µM*
COc1cccc(CC(=O)NCC2Cc3cc(Cl)cc(-c4ncccn4)c3O2)c1 (stereo unspecified) | · | -23% | -6% | · | · | ·
Oc1ccc(Cl)cc1C1C=C(c2ccc3c(c2)OCO3)NC(c2ccc(Cl)cc2)N1 (stereo unspecified) | · | -14% | -25% | · | · | ·
Cc1ccc2onc(CNC(=O)N(C)Cc3ccccc3)c2c1 | -3%[46.1 µM] | -2% | 3% | · | · | ·
Fc1ccc(-c2nc(Nc3cccc(C(F)(F)F)c3)nc3c2COc2ccccc2-3)cc1 | ? | -15% | -10% | · | · | ?
CCCc1nc(SCc2ccccc2Cl)n[nH]1 | 3% | -16% | -30% | 24* | 23 | -23%[46.1 µM]
O=C(Nc1ccccc1)c1cccc(NC(=O)c2ccco2)c1 | -3%[46.1 µM] | -7% | -11% | · | · | -18%[46.1 µM]
N=C1C(c2nc3ccccc3[nH]2)=C(O)CN1c1ccc(F)cc1 | 11% | -15% | · | 38* | 28 | 15%
CCOC(=O)N/N=C\c1ccc([N+](=O)[O-])s1 | -16% | -15% | ? | 10 | 42 | ?
Cc1ccc(Cl)cc1Nc1nc(-c2cccnc2)cs1 | · | · | · | 17* | · | ·
Cc1cc(SCC(=O)OCC(=O)N(C)c2ccccc2)nc2ccccc12 | -14% | -5% | i | · | · | -13%[46.1 µM]
CC1(C)OC2C(CO)OC(n3cnc4c(=O)[nH]c(N)nc43)C2O1 (stereo unspecified) | · | 0% | -2% | · | · | ·
O[C@@H]1[C@@H](O)C=C2CCN3Cc4cc5c(cc4[C@H]1C23)OCO5 (stereo partly specified) | · | 4µM* | ? | · | · | ·
CC(=O)OCC(=O)Nc1ccc([N+](=O)[O-])cc1Cl | 27%[46.1 µM] | -6% | -5% | 9 | -3 | ?
COc1cc(NC(=O)[C@@H](NC(=O)c2ccco2)C(C)C)c(OC)cc1NC(=O)c1ccccc1 | -7% | 0% | -6% | -2 | 15 | ?
CCc1c(C)sc(NC(=O)c2cccs2)c1C#N | 4% | -6% | i | 53* | 77* | -7%
COc1ccccc1-n1c(O)c(/C=N/NC(=S)Nc2ccccc2)c(=O)[nH]c1=S | · | · | · | 22* | 32 | ·
O=C(/C=C/c1ccc(F)cc1)NC(=S)Nc1ccccc1O | ? | -17% | -18% | 10 | 31 | ?
COc1cccc(CCNC(=O)CCc2nnc(Cc3cc(OC)ccc3OC)o2)c1 | · | · | · | 28* | 23* | ·
COc1cc2nc(NCCc3ccc(Cl)cc3)n3nc(-c4ccccc4)nc3c2cc1OC | · | -9% | i | · | · | 5%[46.1 µM]
